Several values for one entry are separate records, joined by “and”; a condition that tells them apart may be missing. Identical values can stand only once. Inconclusive results are not listed. A call without a number means that no potency is given here. Activity calls are given as the source filed them. Calls come from the whole dose curve.

Here are results for 40 molecules from PubChem BioAssay (Tox21).
Potency is the fitted concentration of half-maximal effect.

This experiment is described as follows: qHTS assay to identify small molecule agonists of the endoplasmic reticulum stress response signaling pathway - cell viability counter screen (AID 1159517). Note: nearly all actives have a fitted effect of over 50% in size. The note with it: ESRE-bla HeLa viability, CellTiter-Glo luminescence, 5 h; series mostly up to 61 µM. An excerpt:
U.S. Tox21 Program National Center for Advancing Translational Sciences [NCATS] NIH Chemical Genomics Center [NCGC] U.S. Environmental Protection Agency [EPA] National Institutes of Environmental Health Sciences [NIEHS] National Toxicology Program [NTP] U.S. Food and Drug Administration [FDA] Tox21 Assay Overview: Endoplasmic Reticulum (ER) plays an important role in cellular signaling, protein folding/maturation, stress response, lipid biosynthesis, calcium storage and release etc. Under stress conditions, proteins in ER misfold or unfold, and leading to the expression of ER stress responsive genes. ER stress has been associated with a variety of pathophysiological conditions such as cancer, inflammation, neurodegenerative diseases, diabetes, ischemic heart disease etc. To identify the compounds that induce ER stress response, an ER stress reporter cell line, CellSensor ESRE-bla HeLa (Life Technologies, Carlsbad, CA) containing a beta-lactamase reporter gene under control of the Endoplasmic reticulum Stress Response Element (ESRE) was used to screen Tox21 10K compound library. The cytotoxicity of the Tox21 compound library against the ESRE-bla HeLa cell line was tested in parallel by measuring cell viability using the CellTiter-Glo assay in the same wells.
Tox21 Assay Protocol Summary: ESRE-bla HeLa cells were dispensed at 1,500 cells/6 uL of assay medium per well into black wall/clear-bottom 1536-well plates using a Multidrop Combi (ThermoFisher Scientific, Waltham, MA) dispenser. After the assay plates were incubated at 37 C and 5% CO2 for an overnight, 23 nL of compounds dissolved in DMSO, positive controls or DMSO only was transferred to the assay plate by a Pintool station (Kalypsys, San Diego, CA). The assay plates were incubated at 37 C and 5% CO2 for 5 hr. One uL of LiveBLAzer B/G FRET substrate (Life Technologies) was added using a FRD (Flying Reagent Dispenser, Aurora Discovery, San Diego, CA) and the plates were incubated at room temperature for 2 hr. Fluorescence intensity (405 nm excitation, 460 nm and 530 nm emissions) was measured using an Envision plate reader (PerkinElmer, Shelton, CT). For cytotoxicity, 4 ul/well of CellTiter-Glo reagent was added into the assay plates using an FRD. After 30 min incubation at room temperature, the luminescence intensity was measured using a ViewLux plate reader (PerkinElmer).
On the technique in general: qHTS replaces the single test concentration by a dilution series.
In the case of `[Na+]`, the Potency result is “inactive”.

On to `CCCCCCCCCCC(CO)CCCCCCCC` (stereo not given), for which the Potency entry is “inactive”.

As to `CC1(C)OC(=O)NC1=O`, the Potency entry was “inactive”.

Turning to `IC(I)I`, the Potency result is “inactive”.

As to `COc1ccc(-c2coc3cc(O)cc(O)c3c2=O)cc1`, the Potency entry was “inactive”.

`Nc1cc([N+](=O)[O-])ccc1C(=O)O`: the Potency result was “inactive”.

In the case of `CCC/C=C/C=O`, the Potency result is “inactive”.

As for `Nc1ccc(N)c(Cl)c1`, the Potency result is “inactive”.

As to `Nc1ccc2c(c1)C(=O)c1ccccc1C2=O`, the Potency result is “inactive”.

With `NCCS(=O)(=O)O`, the Potency result is “inactive”.

In the case of `COC(=O)c1ccc(C)cc1`, the Potency result is “inactive”.

As to `c1ccc2ncccc2c1`, the Potency entry is “inactive”.

For the molecule `CC(=O)[C@H]1CC[C@H]2[C@@H]3CC=C4C[C@@H](O)CC[C@]4(C)[C@H]3CC[C@]12C`, the Potency result is “inactive”.

Consider `O=C(O)CCCCCCCCCCCC(=O)O`, for which the Potency result is “inactive”.

In the case of `C=C[C@H]1CN2CC[C@H]1C[C@H]2[C@H](O)c1ccnc2ccc(OC)cc12`, the Potency result is “inactive”.

As to `COC(=O)C(C)Oc1ccc(Oc2ncc(C(F)(F)F)cc2Cl)cc1` (stereo not given), the Potency entry is “inactive”.

Consider `Cc1cccc(Nc2ccccc2C(=O)O)c1C`, for which the Potency result is “inactive”.

Take `CNC[C@H](O)c1ccc(O)c(O)c1`: the Potency result was “inactive”.

Take `Cc1ccc(C(C)(C)C)c(O)c1`: the Potency entry is “inactive”.

For `CC(C)[N+](C)(CCOC(=O)C1c2ccccc2Oc2ccccc21)C(C)C`, the Potency entry was “inactive”.

For `CCCCCCC(C)O` (stereo not given), the Potency result is “inactive”.

For `CN1CCOCC1`, the Potency result was “inactive”.

For `CN(C)CCCN1c2ccccc2Sc2ccc(Cl)cc21`, the Potency entry is “inactive”.

Take `CCCCCC1C(=O)CCC1CC(=O)OC` (stereo not given): the Potency entry was “inactive”.

As for `O=C(O)c1ccc(O)cc1`, the Potency result is “inactive”.

With `COc1ccc(C(=O)c2ccccc2O)c(O)c1`, the Potency result is “inactive”.

In the case of `CC[C@]12CCCN3CCc4c(n(c5ccccc45)[C@@](O)(C(=O)OC)C1)[C@@H]32`, the Potency result is “inactive”.

As for `CN(Cc1cnc2nc(N)nc(N)c2n1)c1ccc(C(=O)N[C@@H](CCC(=O)O)C(=O)O)cc1`, the Potency result is “inactive”.

As to `C=C[C@@]1(C)CC(=O)[C@]2(O)[C@@]3(C)[C@@H](O)CCC(C)(C)[C@@H]3[C@H](O)[C@H](OC(C)=O)[C@@]2(C)O1`, the Potency is 21.9 µM (active) and 21.3 µM (active).

Turning to `O=C1OC2(c3ccccc31)c1cc(I)c(O)c(I)c1Oc1c2cc(I)c(O)c1I`, the Potency entry is “inactive”.

On to `C=CC(=O)OCCCC`, for which the Potency entry was “inactive”.

For the molecule `c1ccc2c(c1)[nH]c1ccccc12`, the Potency entry is “inactive”.

Turning to `O=C(O)c1cc(=O)[nH]c(=O)[nH]1`, the Potency result was “inactive”.

For `NCCOCCO`, the Potency result was “inactive”.

As for `CC(=O)O[C@]1(C(C)=O)CC[C@H]2[C@@H]3C=C(Cl)C4=CC(=O)CC[C@]4(C)[C@H]3CC[C@@]21C`, the Potency result is “inactive”.

For `C1COCCN1`, the Potency result is “inactive”.

As to `O=Cc1ccccc1C=O`, the Potency result is “inactive”.

Consider `Oc1c(Cl)ccc(Cl)c1Cl`, for which the Potency result is “inactive”.

As for `CCCCCCOCCOCCO`, the Potency result is “inactive”.

Take `CCO[Si](CCCNC(N)=O)(OCC)OCC`: the Potency entry is “inactive”.
